Measured values taken from PubChem BioAssay (NCATS).
Inconclusive results are not listed. Active and inactive are the calls of the source. Calls follow the shape of the dose curve; as a rule, active = well fitted curve in the direction sought with a large enough effect; inconclusive = small, poorly fitted or top-dose-only effect, or another doubt; inactive = no such curve, though single readings can be large; an effect the other way counts as inactive or inconclusive.

Tests used:
[1] = system: MCC-13; assay: qHTS assay to identify novel small-molecules to repurpose for Merkel cell carcinoma treatment (AID 1296009); details: MCC and control cell lines, CellTiter-Glo viability, 72 h; series mostly up to 46 µM; also: nearly all actives have a fitted effect of over 60% in size
Method in brief: (§1)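 After compound transfer in DMSO, plates were kept 72 hr at 37 degree celsius. Luminescent ATP signal from CellTiter-Glo served as viability measure, normalized against DMSO and no-cell controls.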

[2] = system: MCC-26; assay: as above; details: MCC and control cell lines, CellTiter-Glo viability, 72 h; series mostly up to 46 µM
Method in brief: as §1

[3] = system: MKL-1; assay: as above; details: MCC and control cell lines, CellTiter-Glo viability, 72 h; series mostly up to 46 µM
Method in brief: as §1

[4] = system: MKL-2; assay: as above; details: MCC and control cell lines, CellTiter-Glo viability, 72 h; series mostly up to 46 µM
Method in brief: as §1

[5] = system: UISO; assay: as above; details: MCC and control cell lines, CellTiter-Glo viability, 72 h; series mostly up to 46 µM
Method in brief: as §1

[6] = system: WaGa; assay: as above; details: MCC and control cell lines, CellTiter-Glo viability, 72 h; series mostly up to 46 µM
Method in brief: as §1

[7] = system: C33A; assay: Primary qHTS to identify gynecologic anti-cancer compounds using libraries of approved drugs and bioactive compounds (AID 1345084); details: Gynecologic cancer cell panel viability, ATPlite luminescence, 48 h; series mostly up to 57.5 µM; also: nearly all actives have a fitted effect of over 55% in size
Method in brief: (§2)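 48 h compound exposure at 37 C, 5% CO2; five-point qHTS. ATPlite luminescence readout of cell ATP.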

[8] = system: CAOV3; assay: as above; details: Gynecologic cancer cell panel viability, ATPlite luminescence, 48 h; series mostly up to 57.5 µM
Method in brief: as §2

[9] = system: CASKI; assay: as above; details: Gynecologic cancer cell panel viability, ATPlite luminescence, 48 h; series mostly up to 57.5 µM
Method in brief: as §2

[10] = system: Es-2; assay: as above; details: Gynecologic cancer cell panel viability, ATPlite luminescence, 48 h; series mostly up to 57.5 µM
Method in brief: as §2

[11] = system: HeLa; assay: as above; details: Gynecologic cancer cell panel viability, ATPlite luminescence, 48 h; series mostly up to 57.5 µM
Method in brief: as §2

[12] = system: Hek293T; assay: as above; details: Gynecologic cancer cell panel viability, ATPlite luminescence, 48 h, control line for the selectivity index; series mostly up to 57.5 µM
Method in brief: as §2

[13] = system: JEG-3; assay: as above; details: Gynecologic cancer cell panel viability, ATPlite luminescence, 48 h; series mostly up to 57.5 µM
Method in brief: as §2

[14] = system: OV90; assay: as above; details: Gynecologic cancer cell panel viability, ATPlite luminescence, 48 h; series mostly up to 57.5 µM
Method in brief: as §2

[15] = system: PA-1; assay: as above; details: Gynecologic cancer cell panel viability, ATPlite luminescence, 48 h; series mostly up to 57.5 µM
Method in brief: as §2

[16] = system: SKOV3; assay: as above; details: Gynecologic cancer cell panel viability, ATPlite luminescence, 48 h; series mostly up to 57.5 µM
Method in brief: as §2

[17] = system: Tov-21-G; assay: as above; details: Gynecologic cancer cell panel viability, ATPlite luminescence, 48 h; series mostly up to 57.5 µM
Method in brief: as §2

[18] = system: Tov112D; assay: as above; details: Gynecologic cancer cell panel viability, ATPlite luminescence, 48 h; series mostly up to 57.5 µM
Method in brief: as §2

[19] = Drug repurposing screens with cells derived from glioblastoma tumor samples (AID 1345199); details: GBM patient neurospheres viability, ATP luminescence, 48 h; also: nearly all actives have a fitted effect of over 40% in size
Method in brief: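 Four patient lines of CD133+ GBM neurospheres were screened at several concentrations; hits were retested in those lines plus three slower-growing GBM lines, using 48-hour treatment and ATP-based viability.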

[20] = at 45.9 µM (top of the series), tumour line B
[21] = at 45.9 µM (top of the series), tumour line D
[22] = at 46 µM (top of the series), tumour line A
[23] = at 46.1 µM (top of the series), tumour line C
[24] = at 20 µM (top of the series), tumour line C
[25] = at 21.2 µM (top of the series), tumour line B
[26] = at 21.2 µM (top of the series), tumour line D
[27] = at 21.3 µM (top of the series), tumour line A
% is scaled to controls: 0 for no effect and ±100 for the full control effect.

CC(=O)NS(=O)(=O)c1ccc(N)cc1
inactive: outcome [1] | outcome [2] | outcome [3] | outcome [4] | outcome [5] | outcome [6] | outcome [7] | outcome [8] | outcome [9] | outcome [10] | outcome [11] | outcome [12] | outcome [13] | Potency [14] | outcome [15] | outcome [16] | outcome [17] | outcome [18] | activity, negative = cell killing [19, 20] -8.29% | activity, negative = cell killing [19, 21] -18.7% | activity, negative = cell killing [19, 22] -22.6% | activity, negative = cell killing [19, 23] -4.02%

NS(=O)(=O)c1ccc(C(=O)O)cc1
inactive: outcome [1] | outcome [2] | outcome [3] | outcome [4] | outcome [5] | outcome [6] | outcome [7] | outcome [8] | outcome [9] | outcome [10] | outcome [11] | outcome [12] | outcome [13] | Potency [14] | outcome [15] | outcome [16] | outcome [17] | outcome [18] | activity, negative = cell killing [19, 20] -5.24% | activity, negative = cell killing [19, 21] 4.61% | activity, negative = cell killing [19, 22] -19% | activity, negative = cell killing [19, 23] -15.2%

CN/C(=C\[N+](=O)[O-])NCCSCc1csc(CN(C)C)n1
inactive: outcome [1] | outcome [2] | outcome [3] | outcome [4] | outcome [5] | outcome [6] | outcome [7] | outcome [8] | outcome [9] | outcome [10] | outcome [11] | outcome [12] | outcome [13] | Potency [14] | outcome [15] | outcome [16] | outcome [17] | outcome [18] | activity, negative = cell killing [19, 24] -1.68% | activity, negative = cell killing [19, 25] 0.685% | activity, negative = cell killing [19, 26] -13.3% | activity, negative = cell killing [19, 27] -19.6%

CC(=O)Oc1cccc(C)c1
inactive: outcome [1] | outcome [2] | outcome [3] | outcome [4] | outcome [5] | outcome [6] | outcome [7] | outcome [8] | outcome [9] | outcome [10] | outcome [11] | outcome [12] | outcome [13] | Potency [14] | outcome [15] | outcome [16] | outcome [17] | outcome [18] | activity, negative = cell killing [19, 20] -2.63% | activity, negative = cell killing [19, 21] -6.87% | activity, negative = cell killing [19, 22] -17.9% | activity, negative = cell killing [19, 23] -0.258%

C/C=C/C(=O)N(CC)c1ccccc1C
inactive: outcome [1] | outcome [2] | outcome [3] | outcome [4] | outcome [5] | outcome [6] | outcome [7] | outcome [8] | outcome [9] | outcome [10] | outcome [11] | outcome [12] | outcome [13] | Potency [14] | outcome [15] | outcome [16] | outcome [17] | outcome [18] | activity, negative = cell killing [19, 24] -3.94% | activity, negative = cell killing [19, 25] 0.996% | activity, negative = cell killing [19, 26] -17.6% | activity, negative = cell killing [19, 27] -13.7%

O=c1[nH]cnc2nc[nH]c12
inactive: outcome [1] | outcome [2] | outcome [3] | outcome [4] | outcome [5] | outcome [6] | outcome [7] | outcome [8] | outcome [9] | outcome [10] | outcome [11] | outcome [12] | outcome [13] | Potency [14] | outcome [15] | outcome [16] | outcome [17] | outcome [18] | activity, negative = cell killing [19, 20] -0.606% | activity, negative = cell killing [19, 21] 15.6% | activity, negative = cell killing [19, 22] -28.5% | activity, negative = cell killing [19, 23] -12.9%

C[C@@H](N)C(=O)O
inactive: outcome [1] | outcome [2] | outcome [3] | outcome [4] | outcome [5] | outcome [6] | outcome [7] | outcome [8] | outcome [9] | outcome [10] | outcome [11] | outcome [12] | outcome [13] | Potency [14] | outcome [15] | outcome [16] | outcome [17] | outcome [18] | activity, negative = cell killing [19, 20] -7.83% | activity, negative = cell killing [19, 21] -21.5% | activity, negative = cell killing [19, 23] 15%

COc1cc(O)cc(O)c1
inactive: outcome [1] | outcome [2] | outcome [3] | outcome [4] | outcome [5] | outcome [6] | outcome [7] | outcome [8] | outcome [9] | outcome [10] | outcome [11] | outcome [12] | outcome [13] | Potency [14] | outcome [15] | outcome [16] | outcome [17] | outcome [18] | activity, negative = cell killing [19, 20] -0.182% | activity, negative = cell killing [19, 21] -4.84% | activity, negative = cell killing [19, 22] -38.5% | activity, negative = cell killing [19, 23] -3.31%
